Data published in PubChem BioAssay.

Molecular target: Streptavidin (Streptomyces avidinii) (UniProt P22629)
Assay: compounds binding control protein streptavidin – biophysical, small-molecule microarray, 635/667 nm fluorescence, artefact control for SMM compound annotation, primary screen (AID 1147);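 note: signal reflects streptavidin binding to arrayed compounds as a control protein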
Settings: higher = more signal

Chain of Streptavidin (Streptomyces avidinii) (P22629 whole entry, looked up): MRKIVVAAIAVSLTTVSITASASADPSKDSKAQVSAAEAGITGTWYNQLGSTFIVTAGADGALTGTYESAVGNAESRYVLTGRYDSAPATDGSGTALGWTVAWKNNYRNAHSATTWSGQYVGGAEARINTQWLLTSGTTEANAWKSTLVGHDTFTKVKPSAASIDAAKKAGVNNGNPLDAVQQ

| SMILES | composite z-score |
| --- | --- |
| COC(=O)[C@@]1(Cc2ccc(F)cc2)[C@H]2c3cc(C(=O)N(C)C)n(Cc4ccc(C(F)(F)F)nc4)c3C[C@H]2CN1C(=O)c1ccccc1 | 1.55 |
| COC(=O)[C@@]1(Cc2ccccc2)[C@H]2c3cc(C(=O)N(C)C)n(Cc4ccc(Cl)c(C(F)(F)F)c4)c3C[C@H]2CN1C(=O)c1ccccc1 | 1.56 |
| CN1C(=O)C2C=CC(C(O)c3ccc(I)cc3)N(N(c3ccccc3)c3ccccc3)C2C1=O (stereo unspecified) | 0.609 |
| Cc1ccc(S[C@]2(C(=O)NCc3ccccc3)CC(=O)N(Cc3ccccc3C(F)(F)F)[C@@H]2c2ccc(CO)cc2I)cc1 | -0.464 |
| COCCCNC(=O)[C@@]1(CCC(=O)OC(C)(C)C)N=C(c2ccc(OCCCO)cc2)O[C@H]1c1ccccc1 | 0.471 |
| C=C(COC)/C(=C/C[C@@H](OC(C)=O)c1cccc(OCCO)c1)c1cnc2ccccc2c1 | 0.897 |
| COC(=O)[C@@]1(Cc2ccc(F)cc2)[C@H]2c3cc(C(=O)N4CCCC4)n(Cc4ccc(OC(F)(F)F)cc4)c3C[C@H]2CN1C(=O)c1ccccc1 | -0.203 |
| O=C1OCCC/C=C\[C@H]2OC34C=CCN(Cc5ccccc5)C(=O)[C@H]3N(CCO)C(=O)[C@@H]4C12 (stereo partly specified) | -1.06 |
| COC(=O)[C@H](Cc1ccccc1)N1CC(C)(OC)O[C@@H](Cc2ccccc2)[C@H]1/C=C/C1CC1 (stereo partly specified) | 0.0404 |
| COc1c(C)cc(-c2cc3c(c(CCc4ccccc4)n2)[Si](C(C)C)(C(C)C)O[C@H]3c2ccccc2)cc1C | -0.0663 |
| [N-]=[N+]=Nc1ccccc1C[C@@]1(C(=O)NCc2ccccc2)N=C(c2ccc(OCCCO)cc2)O[C@@H]1c1ccccc1 | 0.877 |
